{"source": "PubChem BioAssay AID540327", "about": "(National Center for Advancing Translational Sciences (NCATS), 2011)", "molecular_target": "Ubiquitin carboxyl-terminal hydrolase 1 (Homo sapiens) (UniProt O94782)", "sequence (O94782 whole entry, looked up)": "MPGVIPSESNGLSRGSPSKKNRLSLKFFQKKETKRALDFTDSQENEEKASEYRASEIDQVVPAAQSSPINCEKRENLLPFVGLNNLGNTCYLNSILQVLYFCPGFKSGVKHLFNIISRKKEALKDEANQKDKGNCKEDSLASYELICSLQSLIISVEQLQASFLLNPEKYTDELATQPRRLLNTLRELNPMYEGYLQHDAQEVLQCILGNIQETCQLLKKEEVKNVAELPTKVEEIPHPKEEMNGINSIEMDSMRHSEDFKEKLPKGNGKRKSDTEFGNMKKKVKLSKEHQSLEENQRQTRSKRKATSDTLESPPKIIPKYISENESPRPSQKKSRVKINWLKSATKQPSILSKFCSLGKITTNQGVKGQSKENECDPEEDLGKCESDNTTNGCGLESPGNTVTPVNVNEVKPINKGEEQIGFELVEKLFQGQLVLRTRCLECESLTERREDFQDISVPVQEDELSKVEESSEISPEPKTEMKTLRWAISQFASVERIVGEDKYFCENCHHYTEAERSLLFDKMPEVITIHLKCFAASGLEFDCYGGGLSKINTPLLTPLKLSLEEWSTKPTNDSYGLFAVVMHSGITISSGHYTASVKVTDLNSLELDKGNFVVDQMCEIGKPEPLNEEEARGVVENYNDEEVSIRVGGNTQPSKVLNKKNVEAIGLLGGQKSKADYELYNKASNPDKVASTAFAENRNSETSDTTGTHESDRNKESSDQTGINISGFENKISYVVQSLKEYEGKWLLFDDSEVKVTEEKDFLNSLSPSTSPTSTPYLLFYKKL", "test": "Inhibitors of USP1/UAF1: Hit Validation in Primary Assay", "conditions": "Ub-Rhodamine cleavage, fluorescence kinetic read", "description": "Deubiquitinating enzymes (DUBs) are a class of enzymes that can cleave isopeptide bond formed between the C-terminal carboxylate of ubiquitin and a lysine side-chain amino group on the target protein. Among them, ubiquitin specific proteases (USPs) constitute the largest DUB family. Human USPs are emerging as promising targets for pharmacological intervention because of their connection to a number of human diseases, including prostate, colon and breast cancer (1, 2), pediatric acute lymphoblastic leukemia (3), and familial cylindromatosis (4). The advantage of inhibiting USPs lies in the potential specificity of therapeutic intervention that can lead to better efficacy and reduce nonspecific side effects. […] This miniaturized assay has a fluorescent read-out and is used to screen the NIH Molecular Libraries Small Molecule Repository (MLSMR) in order to identify a small molecule that inhibits USP1. […]\n3 microliters of reagents (buffer in columns 3 and 4 as negative control and 1nM USP1/UAF1 complex in columns 1, 2, and 5-48) are dispensed into Greiner black solid bottom 1536-well assay plates. […] The plates are immediately centrifuged at 1000 rpm for 15 seconds, and subsequently transferred to a ViewLux high-throughput CCD imager (PerkinElmer) wherein kinetic measurements of fluorescence are acquired using 480 nm excitation/540 nm emission filter set (6 reads every 60 seconds, see Table 1). […]", "note": "Values joined by “and” are separate entries in the source; they are usually repeats but may differ in a detail not shown here. Identical values can stand only once. The list shows a part of the results. Results filed as inconclusive are left out. Active and inactive are the calls of the source. The call rests on the fitted dose curve; in most records, active means well fitted inhibition curve with a large enough effect; inconclusive means small, poorly fitted or top-dose-only effect; inactive means flat fitted curve, though single readings scatter."}
{"smiles": "CC(C)c1ccc2c(c1)c(SC(C)(C)C)c(CC(C)(C)C(=O)O)n2Cc1ccc(Cl)cc1", "values": [{"measurement": "Potency", "value": "66.3 µM (active) and 41.8 µM (active)"}]}
